High-throughput results as filed in PubChem.
The list is not random: actives were taken first. Their share in the collection is about 5.1%.
S1P3 antag = S1P3 receptor antagonists, primary screen, cell-based. Sphingosine 1-phosphate receptor 3 (Homo sapiens), Q99500. CHO S1P3 NFAT-BLA reporter, FRET fluorescence, antagonist mode. inhibition, % at 4.98 µM. hit rate 0.27% among 170,000. AID 485, 2006;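 active = inhibition above the plate cutoff, the mean inhibition of test wells on that plate plus 3 SD, cut at about 28% in these data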;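 note: cells challenged with S1P at its EC80 of 0.8 µM; blue over green emission ratio from cleaved BLA substrate after 4 h stimulation; 0% = S1P-stimulated wells and 100% = unstimulated DMSO-only wells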
Target sequence (Q99500 whole entry, looked up): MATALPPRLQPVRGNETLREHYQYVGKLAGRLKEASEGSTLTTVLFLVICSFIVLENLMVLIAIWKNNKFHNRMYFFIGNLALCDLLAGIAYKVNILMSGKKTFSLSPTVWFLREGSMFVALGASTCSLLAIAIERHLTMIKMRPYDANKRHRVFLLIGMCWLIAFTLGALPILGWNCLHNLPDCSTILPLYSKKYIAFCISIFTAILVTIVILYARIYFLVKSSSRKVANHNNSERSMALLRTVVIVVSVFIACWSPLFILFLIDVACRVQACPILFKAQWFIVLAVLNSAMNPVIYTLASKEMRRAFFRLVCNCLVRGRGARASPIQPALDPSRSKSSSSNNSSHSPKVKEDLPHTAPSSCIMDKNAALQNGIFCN
Cl transport mod = KCC2 cotransporter modulators, thallium flux, primary screen, cell-based, HEK293 KCC2, FluoZin-2 fluorescence, MLSMR. Solute carrier family 12 member 5 (Homo sapiens), Q9H2X9. KCC2 cells, thallium flux FluoZin-2 fluorescence. B-score of Tl+ flux slope (higher = more flux/activation; lower = inhibition) at 10 µM. hit rate 2.2% among 190,000. AID 1456, 2008;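 active = thallium flux slope and its plate-corrected score both differing from the plate sample mean at a set confidence after two filtering rounds, in either direction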;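 note: slope of fluorescence scaled to starting intensity during 10 to 20 s after thallium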
S1P4 antagonist = S1P4 receptor antagonists, primary screen, cell-based. Sphingosine 1-phosphate receptor 4 (Homo sapiens), O95977. S1P4-expressing cells, antagonist mode, reporter read-out. inhibition, % at 4.98 µM. hit rate 0.26% among 220,000. AID 1510, 2009; in the data active = inhibition above about 29%;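 note: 0% = wells stimulated with agonist and 100% = vehicle wells without agonist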
ROMK mod = ROMK potassium channel modulators, primary screen, cell-based, thallium flux, MLSMR library | ATP-sensitive inward rectifier potassium channel 1 (Homo sapiens), P48048 | Tet-inducible ROMK, thallium flux fluorescence; actives lie on both sides | B-score at 10 µM | hit rate 2% among 130,000 | AID 1918, 2009;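 active = signal ratio slope over the read window, or its plate-corrected B-score, at least 3 SD from the plate mean, either direction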;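 note: B-score of the F/F0 ratio slope over 7 to 12 s after thallium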
Target sequence (P48048 whole entry, looked up): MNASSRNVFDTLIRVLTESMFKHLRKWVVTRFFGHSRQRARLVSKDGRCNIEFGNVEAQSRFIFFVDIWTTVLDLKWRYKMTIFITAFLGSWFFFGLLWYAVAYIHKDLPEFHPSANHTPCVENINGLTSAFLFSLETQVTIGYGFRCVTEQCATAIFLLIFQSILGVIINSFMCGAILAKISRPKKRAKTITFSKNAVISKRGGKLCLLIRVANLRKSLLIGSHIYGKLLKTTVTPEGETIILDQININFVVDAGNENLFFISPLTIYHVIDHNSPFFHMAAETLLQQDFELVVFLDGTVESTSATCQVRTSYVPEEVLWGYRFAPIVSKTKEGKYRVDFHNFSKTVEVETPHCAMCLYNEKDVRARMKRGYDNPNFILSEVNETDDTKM
RAM network inh = inhibitors of the yeast RAM network, primary screen, dse1pr::URA3 reporter, 5-FOA selection | inhibition, % at 50 µM | AID 868, 2007 | S. cerevisiae dse1pr::URA3 reporter, 5-FOA growth OD615, 2 d; analog-sensitive cbk1-as2 kinase mutant strain | hit rate 1.8% among 190,000;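 active = inhibition above a set limit, 3 SD over mean compound inhibition, cut at about 8.4% in these data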;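 note: 0% = DMSO-only wells with no growth and 100% = 10 µM 1-NA-PP1 full growth; inhibition rescues growth on 5-FOA so higher OD means more RAM inhibition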
S1P4 ag = S1P4 receptor agonists, primary screen, cell-based. AID 1509, 2009. activation, % at 4.98 µM. hit rate 0.35% among 220,000. S1P4-expressing cell line, agonist reporter assay; in the data active = activation above about 11%;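 note: 0% = DMSO vehicle and 100% = reference agonist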
S1P4 ag conf = S1P4 receptor agonists, retest, confirmation, cell-based, high throughput; hit rate 7% among 740; AID 1523, 2009; shares compounds with S1P4 ag; S1P4 agonist cell-based reporter assay; activation, % at 4.98 µM; in the data active = activation above about 12%;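 note: 0% = vehicle and 100% = full reference agonist response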
S1P1 agonist = S1P1 receptor agonists, human, counter-screen for S1P4 agonist project, cell-based. shares compounds with S1P4 ag. S1P1 agonist cell-based assay, activation. activation, % at 4.98 µM. hit rate 4% among 740; in the data active = activation above about 21%;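 note: 0% = vehicle wells and 100% = reference agonist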
An asterisk follows results filed as active; . = no result shown.

SMILES | S1P3 antag | Cl transport mod | S1P4 antagonist | ROMK mod | RAM network inh | S1P4 ag | S1P4 ag conf | S1P1 agonist
CCOC(=O)C1=C(C)Nc2nc(C)nn2C1c1ccc(C)cc1 (stereo not given) | -2.3 | -0.159 | -4.9 | 0.471 | 0.9 | 12.7* | -2.6 | -8.8
Cc1onc(-c2c(Cl)cccc2Cl)c1C(=O)ONC(=O)c1ccccc1 | -7.0 | 0.436 | 6.3 | . | . | 2.8 | . | .
O=C1CCC([N+](=O)[O-])C(c2ccc3c(c2)OCO3)N1 (stereo not given) | -15.4 | 1.29 | 5.2 | . | -0.1 | 114.4* | -0.5 | 1.5
CCOC(=O)c1ccc(NC(=O)CCc2nc(-c3ccccc3Cl)no2)cc1 | -6.2 | -2.74 | 1.9 | . | 7.6 | 11.9* | -1.7 | -0.1
CN1CCN(c2ccc(Cl)cc2NC(=O)/C=C/c2ccc(F)cc2)CC1 | -6.5 | 0.595 | 3.2 | 0.593 | 2.6 | 0.4 | . | .
Cc1ccccc1-n1c(=O)c(C#N)cc2c(=O)n3ccccc3nc21 | . | -0.393 | -39.1 | 0.407 | 2.6 | 44.2* | 27.1* | 45.8*
COCCn1c(=O)sc2ccccc2c1=O | -12.1 | 0.153 | -18.4 | -0.00496 | 1.3 | 26.9* | -0.7 | -1.5
CC(NCc1cc(Br)ccc1OCC(=O)NCc1ccccc1)c1ccccc1 (stereo not given) | 6.0 | -1.03 | -9.4 | -1.56 | 1.7 | -0.2 | . | .
CC(=O)Nc1ncc2c(n1)CC(c1ccco1)CC2=O (stereo not given) | . | . | 2.1 | 0.19 | -0.7 | -1.1 | . | .
Cn1cnc2cc(NC(=O)c3ccco3)ccc21 | -1.4 | 0.349 | 6.4 | 1.12 | 1.9 | 61.2* | -1.6 | -9.0
CCOc1cc(CNCCSc2nnnn2C)cc(Br)c1OCc1ccc(F)cc1 | 10.2 | 0.0889 | 1.2 | . | -0.1 | 40.6* | -0.9 | -10.0
NC(=S)N/N=C1\CCOc2ccc(F)cc21 | -5.7 | -0.575 | 13.6 | . | . | -1.4 | . | .
C=CCn1c(=O)c(C#N)cc2c(=O)n3ccccc3nc21 | -12.6 | . | -14.7 | 0.653 | 2.5 | 11.3* | 11.7* | 30.5*
O=c1c2sccc2nc(SCc2cc(=O)n3ccccc3n2)n1Cc1ccccn1 | -12.4 | -0.452 | -8.1 | 1.25 | 2.2 | 1.5 | . | .
COc1ccc(C2(O)CCN(CC(=O)Nc3nc(-c4ccccc4)cs3)CC2)cc1 | 3.2 | -0.93 | -29.6 | -0.777 | 0.4 | 1.6 | . | .
CC(=O)C1=C(c2cccc([N+](=O)[O-])c2)N(C(C)=O)n2c(C)nnc2S1 | -26.8 | 1.86 | 11.4 | -2.16 | -0.1 | -1.9 | . | .
CCOc1ccccc1-n1nnnc1SCC(=O)O | -8.0 | -0.0102 | 2.0 | . | . | 0.7 | . | .
CCn1c(=O)c2cc(C(=O)N3CCOCC3)sc2c2ccccc21 | -29.6 | -1.06 | -5.4 | . | -0.2 | 0.1 | . | .
Fc1cnc(N/N=C/c2ccc(-c3ccc(Br)cc3)o2)nc1N1CCOCC1 | 1.8 | 0.084 | 1.8 | . | . | 1.3 | . | .
CN1CCN(C(=O)CSc2nc(-c3ccco3)cc(C(F)(F)F)n2)CC1 | -17.3 | -1.88 | 2.4 | -0.179 | 2.3 | -2.1 | . | .
CC1CN(C(=O)COC(=O)c2ccc(NC(=O)CC#N)cc2)CC(C)O1 (stereo not given) | -6.0 | 0.236 | -5.4 | 0.0154 | 1.7 | 11.1* | -2.0 | -3.2
COC(=O)c1ccc2nc(Nc3nc4ccc(F)cc4s3)sc2c1 | -29.6 | 0.635 | -2.5 | . | 2.3 | 5.1 | . | .
CC(C)c1ccccc1NC(=O)CNC(C)c1ccc(F)cc1 (stereo not given) | 13.5 | 0.0565 | -16.5 | 0.0124 | 0.2 | -0.6 | . | .
CCN(CC)CCNC(=O)CSc1c2c(nc3cc(Cl)ccc13)CCCC2 | 8.6 | -0.41 | 3.8 | . | -0.2 | -0.7 | . | .
COc1ccc(-c2c(C#N)c(N)nc3c2CCc2ccccc2-3)cc1OC | . | . | -13.2 | . | 4.6 | 13.6* | 18.5* | 10.4
SMILES | S1P3 antag | Cl transport mod | S1P4 antagonist | ROMK mod | RAM network inh | S1P4 ag | S1P4 ag conf | S1P1 agonist
Cc1sc2nc(CSCC(=O)Nc3ccccc3C#N)[nH]c(=O)c2c1C | -19.7 | 1.23 | -25.4 | . | -0.1 | 1.3 | . | .
CCOC(=O)c1sc(NC(=S)NC(=O)c2ccco2)nc1C | -2.2 | 46.9* | -1.1 | . | 1.5 | 33.7* | -2.7 | -2.0
O=C(COc1ccccc1)NNC(=O)COc1ccc([N+](=O)[O-])cc1 | -11.8 | -0.746 | -2.1 | 0.955 | 2.2 | 1.3 | . | .
COc1cc(CC(=O)Nc2cccc(SC)c2)cc(OC)c1OC | 0.0 | -0.257 | -11.3 | -1.95 | 0.5 | 44.6* | -1.2 | -2.6
O=C(CSc1ccc(F)cc1)NCCSc1ccccc1 | 14.6 | -0.123 | -7.1 | . | -1.3 | 11.4* | -1.9 | -2.9
CCOc1ccc(S(=O)(=O)NCc2ccccc2)cc1C(N)=O | -14.8 | -3.46 | 0.1 | 0.723 | 1.3 | 11.2* | -2.1 | 0.2
CCOC(=O)Cc1cnc(NC(=O)CSc2nc(C)c(CC)c(=O)[nH]2)s1 | 7.1 | -0.178 | -1.5 | -0.697 | -0.8 | 0.3 | . | .
CCCc1nnc2c(N(C)S(=O)(=O)c3ccc(C)cc3)nc3ccccc3n12 | -6.0 | -0.122 | -12.5 | 0.0346 | 5.2 | 0.6 | . | .
Cc1cc(-n2c(=O)c(C#N)cc3c(=O)n4ccccc4nc32)no1 | -99.0 | -0.253 | -73.8 | 1.02 | 0.1 | 28.3* | 19.6* | 34.5*
CC(C)CC(=O)Nc1ccc(-c2nnn(CC(=O)NCc3ccco3)n2)cc1 | -10.3 | -0.0139 | -3.5 | 0.108 | 2.9 | 14.2* | -1.6 | -4.6
CC(NC(=O)c1cn(C(C)c2ccccc2F)nn1)c1ccncc1 (stereo not given) | -4.3 | 0.173 | 9.1 | 0.202 | 1.1 | -1.4 | . | .
O=C(O)CSc1nnc(CSc2nc3ccccc3s2)n1-c1ccccc1 | 2.4 | 0.0191 | -1.2 | -0.00997 | 0.1 | -0.9 | . | .
Cc1ccc(NC(=O)c2ccc(N/N=C/c3cccc(O)c3)c([N+](=O)[O-])c2)cc1 | . | . | -9.3 | . | 9.0* | 14.4* | -1.9 | -4.9
O=C(NNc1cc(C(F)(F)F)nc2ccccc12)Nc1cccc(Cl)c1 | 3.8 | 0.2 | -26.9 | -0.112 | . | 0.8 | . | .
